Sampled rows, rich in hits. Any-hit rate of the full collection: about 12%.
BAZ2B block = blocks human BAZ2B | Q9UIF8 | AlphaScreen BAZ2B-H3K14Ac peptide displacement | Potency, µM (titrated, usually from 114 µM), for inactives: at the highest dose activity change, negative = inhibition, most hits filed as inhibitors | hit rate 4.4% among 360,000; note: potency is the fitted concentration of half-maximal effect; % is set by controls: 0 for no effect and ±100 for the full control effect; nearly all actives have a fitted effect of over 60% in size
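Compounds, titrated to a top concentration of 110 uM, were incubated 30 min at room temperature with preformed BAZ2B/acetyl-K14 H3 peptide complex (50 nM each). Proximity signal was measured by AlphaScreen after 20 min with beads.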
JMJD2A Tudor inh = inhibitors of human JMJD2A Tudor domain | Potency, µM (highest dose often 114 µM), for the others: top-dose activity change, negative = inhibition, hits mostly inhibitors | AID 504339 | O75164 | hit rate 4.4% among 390,000 | AlphaScreen JMJD2A-Tudor / H3K4me3 peptide binding; note: potency is the fitted concentration of half-maximal effect; % is set by controls: 0 for no effect and ±100 for the full control effect; nearly all actives have a fitted effect of over 50% in size
L3MBTL1 block = inhibitors of human L3MBTL1; AlphaScreen L3MBTL1–H3K9me1 peptide binding; AID 485360; hit rate 0.66% among 230,000; Potency, µM (top dose mostly 57.1 µM), without a hit: at the highest dose activity, negative = inhibition, actives largely listed as inhibitors; note: potency is the fitted concentration of half-maximal effect; % is set by controls: 0 for no effect and ±100 for the full control effect; nearly all actives have a fitted effect of over 60% in size
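AlphaScreen proximity signal between nickel-chelate acceptor and streptavidin donor beads (final 10 ug/mL) reports binding of 50 nM L3MBTL1 to 75 nM biotin-H3 K9me1 peptide; complex incubated with compounds 30 min at room temperature; cefsulodin titration as control.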
G9a inh-1 = G9a (human) methyltransferase inhibition; Q96KQ7; G9a H3K9 monomethylation, AlphaScreen, 2 h; hit rate 8.8% among 350,000; Potency, µM (doses to about 102 µM), without a hit: at the highest dose activity, negative = inhibition, hits mostly inhibitors; AID 504332; note: potency is the fitted concentration of half-maximal effect; % is set by controls: 0 for no effect and ±100 for the full control effect; nearly all actives have a fitted effect of over 75% in size
Target sequence (Q96KQ7 913-1193 limits assumed): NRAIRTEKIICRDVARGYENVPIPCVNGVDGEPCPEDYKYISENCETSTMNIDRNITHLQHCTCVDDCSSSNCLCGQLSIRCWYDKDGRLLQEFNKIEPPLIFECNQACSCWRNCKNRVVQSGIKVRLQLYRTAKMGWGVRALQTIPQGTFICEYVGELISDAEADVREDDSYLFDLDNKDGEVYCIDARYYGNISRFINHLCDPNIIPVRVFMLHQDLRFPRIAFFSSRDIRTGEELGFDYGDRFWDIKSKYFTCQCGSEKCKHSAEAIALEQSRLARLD
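Readings reflect AlphaScreen signal from monomethyl-H3K9 antibody detection. HMT at 20 nM; substrate b-H3K9 500 nM; cofactor SAM 20 uM; 2 h RT reaction; compounds tested as titrations in qHTS with 15 min preincubation.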
Sfp inh = inhibitors of Bacillus subtilis Sfp phosphopantetheinyl transferase; AID 1490; Potency, µM, for inactives: largest response in the series, negative = inhibition, actives largely listed as inhibitors; Biochemical Sfp PPTase activity, qHTS; Q9F4F7; hit rate 3.5% among 310,000;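 note: the enzyme is Sfp with the accession as filed and its product quenches rhodamine fluorescence; potency is the fitted concentration of half-maximal effect; 0% = enzyme reaction without inhibitor and -100% = no enzyme wells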
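Fluorescence-quenching assay with 15 nM Sfp, 5 uM rhodamine-CoA and 12.5 uM BHQ-2-labelled ybbR peptide in pH 7.6 Hepes/MgCl2 buffer. Enzyme was pre-incubated with compound for 15 min at room temperature. Rate was taken from the 30-min fluorescence change (525/598 nm).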
HP1b binding inh = inhibitors of HP1-beta chromodomain binding to methylated histone tails | P83916 | AlphaScreen HP1-beta / biotin-H3K9me3 peptide binding | hit rate 0.56% among 390,000 | AID 540317 | Potency, µM (titrated, usually from 114 µM), for inactives: at the highest dose activity change, negative = inhibition, usual class: inhibitors; note: potency is the fitted concentration of half-maximal effect; nearly all actives have a fitted effect of over 70% in size
Target sequence (P83916 whole entry, looked up): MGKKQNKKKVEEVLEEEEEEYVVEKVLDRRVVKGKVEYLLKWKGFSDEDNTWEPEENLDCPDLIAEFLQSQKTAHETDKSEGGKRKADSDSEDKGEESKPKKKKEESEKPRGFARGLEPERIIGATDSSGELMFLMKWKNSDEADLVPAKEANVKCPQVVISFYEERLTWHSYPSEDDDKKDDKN
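Compound inhibition of the preformed complex between 50 nM HP1-beta and 50 nM biotinylated H3K9me3 peptide was read by AlphaScreen. Buffer was PBS pH 7.4 with 0.01% Tween-20. Incubations ran 30 min at room temperature, with 10 ug/mL donor/acceptor beads.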
G9a inh-2 = inhibits human G9a histone lysine methyltransferase, hit confirmation | hit rate 89% among 370 | AID 588344 | Potency, µM, actives largely listed as inhibitors | shares compounds with JMJD2A Tudor inh | G9a H3K9 monomethylation, AlphaScreen, 2 h; note: potency is the fitted concentration of half-maximal effect; nearly all actives have a fitted effect of over 65% in size
RGS4 inh = inhibits human RGS4, hit validation; shares compounds with JMJD2A Tudor inh; RGS4 GAP activity, Transcreener GDP fluorescence polarization; Potency, µM, usual class: inhibitors; hit rate 80% among 25; AID 602388
An asterisk follows results filed as active; u = inconclusive; x = not tested or not shown; [ ] = another dose, or the depositor's remark. Calls come from the whole dose curve; as a rule, active = well fitted curve in the direction sought with a large enough effect; inconclusive = small, poorly fitted or top-dose-only effect, or another doubt; inactive = no such curve, though single readings can be large; an effect the other way counts as inactive or inconclusive.

SMILES	BAZ2B block	JMJD2A Tudor inh	L3MBTL1 block	G9a inh-1	Sfp inh	HP1b binding inh	G9a inh-2	others
COc1ccc(CN2C(=O)[C@@H]3C(c4ccc(F)cc4)=NO[C@@H]3C2=O)cc1	14.3%	-16.4%[11.4 µM]	0.1%	-38.7%	-1.5%	68.9%	x
COc1ccccc1-c1c(C)nn2c(N3CCN(c4ccc(Cl)cc4)CC3)cc(C)nc12	4.8%	-23.1%	x	-1.4%[59 µM]	x	38.8%	x
CCOc1ccc(C(=O)c2cnc3ccccc3c2N2CCN(CC)CC2)cc1	-25.7%	-31.7%	x	u	15.5%	38.1%	u
O=C(COC(=O)CSc1ccc([N+](=O)[O-])cc1)NCCC1=CCCCC1	-8.6%	-18.0%	-0.7%	-11.9%[12.7 µM]	x	7.9%	x
c1ccc(-c2ccc3c(c2)NCCN3)cc1	56.2µM*	44.7µM*	x	u	-21.3%	u	0.564*
O=C1CC(c2ccccc2)Cc2[nH]c(=O)c(-c3nc(-c4ccc(F)cc4)cs3)cc21 (stereo not given)	12.6µM*	22.4µM*	x	0.631µM*	x	30.6%	2.51*
CC(=O)c1ccc(S(=O)(=O)N2CCN(c3nc(-c4cccnc4)nc4ccccc34)CC2)cc1	-0.1%	-20.1%	-5.6%	u	x	18.6%	x
CCOc1ccc(-c2cc3c(=O)n(Cc4nc(-c5ccc(OC(C)C)cc5)oc4C)ccn3n2)cc1Cl	-0.2%	-15.0%	x	-34.5%[59 µM]	x	32.7%	x
Cn1c(SCC(=O)NCc2ccccc2)nnc1-c1ccc(NC(=O)CCc2ccccc2)cc1	u	-13.4%	x	u	13.9%	20.4%	11.2*
CCOc1ccc(NC(=O)CN2CCN(CC(=O)c3ccc(OC)c(OC)c3)CC2)cc1	8.1%	u	x	2.51µM*	8.3%	-0.1%	44.7*
COc1cc(OC)cc(C(=O)N[C@H](C(=O)Nc2ccc3c(c2)OCO3)C(C)C)c1	-17.1%	-19.2%	-0.4%	14.2%	8.8%	-13.9%	x
O=C(NCc1ccc2c(c1)CCN2C(=O)c1ccc(Cl)cc1)c1cccc(F)c1	-1.8%	-16.3%	x	-7.1%[59 µM]	x	5.6%	x
COc1ccc(OC)c(CNC(=O)c2ccc(Sc3ccc(C)cc3)c(N)c2)c1	u	u	x	-5.1%[59 µM]	x	0.8%	x
CC(=O)C1=NOC2C(=O)N(c3ccc(Cl)cc3)C(=O)C12 (stereo not given)	-31.7%	3.7%	x	u	9.2%	48.1%	x
COc1ccccc1NC(=O)c1c(NCc2ccc(C)o2)sc2c1CCCCC2	u	44.7µM*	x	1.26µM*	x	u	3.63*
CN(C)c1ccc(C(c2nnnn2CCOC(=O)Nc2ccc(Cl)cc2)N2CCOCC2)cc1 (stereo not given)	44.7µM*	u	x	u	-8.2%	u	17.8*
Clc1cccc(Cl)c1CNc1ccc(N2CCCC2)cc1	20µM*	17.8µM*	u	1.78µM*	u	17.8µM*	3.99*	RGS4 inh=9.47*
C[C@@H](O)CCC[C@H](O)/C=C/[C@H]1[C@H](O)CC(=O)[C@@H]1C/C=C\CCCC(=O)O	x	x	x	x	6.5%	x	x
CCn1c2ccccc2c2cc(CN3CCN(Cc4ccc(Cl)cc4)CC3)ccc21	15.8µM*	7.94µM*	x	0.501µM*	x	u	22.4*
O=C1C2C3C=CC(CO)(O3)C2C(=O)N1c1ccccc1-c1ccccc1 (stereo not given)	9.3%	17.8µM*	-0.3%	0.316µM*	1.12µM*	u	0.224*
Cc1cccc(NC(=O)CNC(=O)c2cccs2)n1	8.1%	-1.4%	-7.6%	5.5%	x	10.1%	x
O=C(NCCc1ccccc1)c1ccc(CSc2nc3ccncc3n2Cc2ccccc2F)cc1	-4.3%	-16.4%	x	u	x	52.2%	x

From PubChem BioAssay
